Shown are actives, neighbours in structure and some others; about 2% of the full set was active somewhere.
EP2 modulator: EP2 receptor (human) modulation | EP2-expressing cells, cAMP HTRF FRET, PGE2 co-stimulation | P43116 | AID 940 | hit rate 0.83% among 260,000 | induction, % at 25 µM;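 active = compounds whose cAMP rise, as percent of the full-agonist control response, exceeds 60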;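 note: rat C6 glioma line stably carrying human EP2 under a CMV promoter; the protocol text gives 20 µM as final concentration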
Target sequence (P43116 whole entry, looked up): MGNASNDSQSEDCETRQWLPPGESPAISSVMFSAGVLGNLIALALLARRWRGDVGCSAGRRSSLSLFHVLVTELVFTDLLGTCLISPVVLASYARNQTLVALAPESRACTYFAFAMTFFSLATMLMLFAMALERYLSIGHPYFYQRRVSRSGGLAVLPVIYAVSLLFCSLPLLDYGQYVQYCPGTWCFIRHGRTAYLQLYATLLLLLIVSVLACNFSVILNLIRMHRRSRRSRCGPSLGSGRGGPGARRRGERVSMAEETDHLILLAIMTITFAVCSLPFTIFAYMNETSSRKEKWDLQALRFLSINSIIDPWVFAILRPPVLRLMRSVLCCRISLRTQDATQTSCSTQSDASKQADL
CHT block: inhibitors of human choline transporter CHT; AID 488975; CHT-expressing cells, membrane potential dye, choline response; hits give low values; B-score at 10 µM; Q9GZV3; hit rate 0.86% among 310,000;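 active = B-score over 3 SD under the library average, and starting fluorescence ratio not unusually high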;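 note: choline stimulus applied at its EC90 after an EC20 pre-addition; B-score computed on integrated fluorescence ratio after choline addition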
CHT allo act: allosteric activators of human choline transporter CHT. CHT-expressing cells, membrane potential dye, choline EC20; hits give high values; LV-AA mutant CHT in HEK293 cells. B-score at 10 µM. AID 488977. hit rate 0.49% among 310,000. Q9GZV3;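 active = initial fluorescence not abnormally high and integrated response B-score, plate-corrected, over 3 SD above library mean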
PGE2 EP2 inh: blocks the human prostaglandin E2 receptor EP2 | P43116 | C6 glioma cells expressing human EP2, cAMP TR-FRET; cells stimulated with saturating PGE2 | inhibition, % at 25 µM | hit rate 0.52% among 260,000 | AID 1422;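 active = percent inhibition above 40 after rounding to a whole number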;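 note: rat C6 glioma host cells with rolipram phosphodiesterase inhibitor present; the protocol text gives 20 µM as final concentration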
EP2 cAMP induct: EP2 receptor cAMP induction, counter-screens negative; hit rate 47% among 1,300; shares compounds with EP2 modulator; C6 glioma EP2 cells, cAMP HTRF induction; plus low (about EC15) PGE2 agonist; calls only at 20 µM (by protocol);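 active = cAMP induction above 50% in the main assay while under 30% in all four parallel counter assays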;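 note: rat C6 glioma cells stably expressing human EP2 receptor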
Hits are given with their value; n = inactive; x = no result shown; + = active, no number; ! = a repeat was not active.

SMILES	EP2 modulator	CHT block	CHT allo act	PGE2 EP2 inh	EP2 cAMP induct
S=c1[nH]nc(Cc2ccccc2)n1Cc1ccco1	n	n	n	n	n
COc1ccc(CCN(Cc2nc(-c3ccccc3)no2)Cc2nc(-c3ccccc3)no2)cc1OC	n	n	n	n	n
O=C(c1ccccc1)N1N=C(c2ccccc2)CC1c1ccccc1O (stereo unspecified)	84.8	n	n	n	+
Cc1ccc(C(=O)Nc2ccccc2C(=O)NCc2ccccc2)cc1	67.4	n	n	n	n
CCOC(=O)C(=O)Nc1nncs1	n	x	x	n	x
CCCCCOC(=O)c1[nH]c2c(c1C)C(=O)C(C(=O)OC)C(C)C2 (stereo unspecified)	91	n	n	n	+
COC(=O)c1ccc(Oc2cc(C)nc(NCc3ccccc3)n2)cc1	69.8	n	n	n	+
CCN(c1cccc(C)c1)S(=O)(=O)c1ccc2c3c(cccc13)C(=O)N2	79.2	n	n	n	+
CC1=C(/C=C/C(C)=C/C=C/C(C)=C/C(=O)O)C(C)(C)CCC1	62.5!	n	n	n	+
CCN1C(c2ccccc2)C(C)C(=O)C(C)C1c1ccccc1 (stereo unspecified)	71.1	n	8.61	n	+
Cc1cc(SCC(=O)c2ccccc2)nc2ccccc12	n	x	x	n	n
Cc1cnn(-c2nc(-c3ccccc3)cc(-c3ccccc3)n2)c1	66.6	x	x	n	+
Cc1cc2ccccc2nc1SCC(=O)NC1CCCCC1	70.3	n	n	n	n
CSc1nc(Sc2ccccc2Cl)c2ccccc2n1	66.8	n	n	n	n
O=C(Nc1ccccc1Sc1ccccc1)c1ccc(F)cc1	72.1	n	n	n	+
COCC(=O)NC1CCN(S(=O)(=O)c2ccc(C(=O)O)cc2)CC1	n	n	n	n	x
O=C(CN1CCC(O)(c2ccccn2)CC1)N1c2ccccc2Sc2ccccc21	n	x	x	x	x
CCC(=O)N1CCN(c2ccc(NC(=O)c3ccc(C)cc3C)cc2)CC1	n	x	x	n	x
Cc1ccc(-n2c(=S)[nH]c3c(oc4ccccc43)c2=O)cc1	74.4	n	n	n	n
Cc1nc2c(c(C)nn2-c2ccccc2)c(C)c1Cl	77.1	n	n	n	n
CC1=CC2C(C(C)C)CCC(C)(O)C2CC1 (stereo unspecified)	65.4	x	x	n	+
C=CCC(=O)OCCCCCCOc1ccc(C(=O)O)cc1	67.4	n	n	n	n
Cc1c(C(=O)N2CCC3(CC2)NC(=O)c2ccccc2O3)[nH]c2ccc(F)cc12	n	x	x	x	x
C/C(CCc1oc2ccccc2c1-c1ccc(C)o1)=N/O	75.1	n	n	n	+
Cc1cc(C)n2[nH]c(=O)c(N=Nc3ccccc3)c2n1	n	n	n	n	x
SMILES	EP2 modulator	CHT block	CHT allo act	PGE2 EP2 inh	EP2 cAMP induct
CCn1c2cc(C)sc2c2cnn(CCC(N)=O)c(=O)c21	n	x	x	x	x
Cn1c(=O)[nH]c(=O)c2c1nc(CN1CCN(c3ccccc3F)CC1)n2CCCc1ccccc1	85.4	n	n	n	n
COC(=O)c1c(NC(=S)NN2CCOCC2)sc2c1CCCC2	n	n	n	n	n
CC(=O)Nc1ccc(C(=O)Nc2ccc(S(=O)(=O)NCC3CCCO3)cc2)cc1 (stereo unspecified)	n	n	n	n	x
CC[C@H](Cn1ncc2ccccc2c1=O)NC(=O)CC1CCCC1	n	x	x	x	x
CCNCc1cc2c(C)nn(-c3ccc(F)cc3)c2[nH]c1=O	n	x	x	n	x
CCOC(=O)CN(C(=O)CSc1nnc(Cc2ccccc2)n1-c1ccc(C)cc1)c1ccccc1	n	n	n	n	n
CCOC(=O)c1cnc(SC)nc1Sc1ccccc1Cl	73.3	n	n	n	n
CC1(C)Cc2ccccc2-c2nc3n(c(=O)c21)CCS3	74.0	n	n	n	+
Cc1csc(NC(=O)CSc2nnc(CNC(=O)c3ccccc3F)n2C)n1	n	x	x	n	x
O=c1/c(=C/c2ccc3c(c2)OCO3)sc2n1CCCN=2	n	x	x	n	x
O=C1N2c3ccccc3CCc3cccc(c32)C1(O)C(F)(F)F (stereo unspecified)	78.9	n	n	n	n
COC(=O)c1c(NC(=S)NC(=O)c2ccco2)sc2c1CCCC2	n	n	n	n	x
Cc1ccc(/C=C2\SC(=S)N(NS(=O)(=O)c3ccc(C)cc3)C2=O)cc1	x	n	n	x	x
CCOc1cc(/C=N/NC(N)=O)ccc1OC(=O)c1ccc(C)cc1	66.2	n	n	x	n
CCCc1cc(C(=O)NCCCc2ccc(F)cc2)n[nH]1	n	x	x	n	x
O=C(COc1cccc2ccccc12)N1c2ccccc2CCc2ccccc21	66.3	n	n	n	+
Oc1cc2ccccc2cc1-c1n[nH]c(=S)n1-c1ccccc1	n	x	x	n	x
CCOC(=O)C1=C(C)N(C)C(C)=C(C(=O)OCC)C1c1ccsc1	72.0	n	n	n	+
CCCCn1c(=O)[nH]c2c(oc3ccccc32)c1=O	x	n	n	x	x
CCCN(CC)c1nc2c(C)cccn2c(=O)c1/C=C1\SC(=S)N(CC2CCCO2)C1=O (stereo unspecified)	n	x	x	n	x
COC(=O)c1c(NC(=O)CSc2nnc(-c3ccco3)n2Cc2ccccc2)sc(C)c1C	n	n	n	n	n
Cn1c(=O)[nH]c(=O)c2c1nc(N1CCCCC1)n2CCCSc1ncccn1	n	x	x	n	x
CCOC(=O)c1c(NC(=O)c2cccs2)sc2c1CCCC2	n	n	n	n	n
c1ccc(CCc2ccccc2-c2nc(-c3cccnc3)no2)cc1	81.5	n	n	n	+
SMILES	EP2 modulator	CHT block	CHT allo act	PGE2 EP2 inh	EP2 cAMP induct
Cc1ccc(-c2nnc(N3CCC(C)CC3)c3ccccc23)cc1	74	n	n	n	n
Cn1c(CNc2ccc(F)cc2)nnc1SCC(=O)NNC(=O)Cc1ccccc1	n	n	n	n	n
CC1(c2cc([N+](=O)[O-])cc([N+](=O)[O-])c2)CC(C)(C)N(C(=O)c2ccccc2)c2ccccc21 (stereo unspecified)	74.1	n	n	n	n
COC(=O)NC1(C(F)(F)F)C(=O)NC(C)=C1C(=O)OC (stereo unspecified)	70.7	n	n	n	n
NNc1nc(-c2ccccc2Cl)c2cc(Br)ccc2n1	x	n	n	x	x
CCOC(=O)c1c(CN2CCCCC2)n(C)c2cc(Br)c(OC)cc12	n	n	n	n	x
Cc1sc(NC(=O)c2cccs2)c(C(=O)OC(C)C)c1C	78	n	n	n	+
Cc1ccccc1-n1c(Cn2c(=O)sc3ccccc32)nnc1SCC(=O)N1CCCC1	n	n	n	x	n
CCOC(=O)C1=CN(CC2CCCO2)C=C(C(=O)OCC)C1c1ccccc1C(F)(F)F (stereo unspecified)	73.6	n	n	n	n
CCC(c1nnnn1CCOC)N(Cc1cc2cc3c(cc2[nH]c1=O)OCCO3)C1CCCC1 (stereo unspecified)	n	x	x	n	x
O=C(Cc1ccccc1)Nc1cc(C(F)(F)F)ccc1N1CCOCC1	n	x	x	n	x
COc1cccc(C(=O)NC2CCS(=O)(=O)C2)c1 (stereo unspecified)	n	x	x	n	x
O=C(Nc1ccccc1)/C(=C/c1ccccc1)c1ccccc1	78.0	n	n	n	+

Source: PubChem (several laboratories)
